The values below come from PubChem BioAssay (Tox21).

Assay [1] in a line: Nuclear factor erythroid 2-related factor 2/antioxidant responsive element (Nrf2/ARE) small molecule agonists: qHTS cell viability counter screen in human keratinocytes (AID 1919968; active = well fitted curve in the direction sought with a large enough effect in the repeat runs; an effect the other way counts as inactive or inconclusive; note: nearly all actives have a fitted effect of over 55% in size). A digest of the protocol: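 Fluorescence read-out from CellTiter-Fluor after 1 h at 37 C. Wells held HaCaT-derived ARE-luciferase reporter cells (1,500/well) treated 23 h with DMSO-dissolved compounds. Run in the same wells as the luciferase agonist read.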
(In general: In qHTS, concentration-response curves come from the screen itself.)

The nature of assay [2]: Nuclear factor erythroid 2-related factor 2/antioxidant responsive element (Nrf2/ARE) small molecule agonists: luciferase reporter gene qHTS assay in human keratinocytes (AID 1919969). Note: nearly all actives have a fitted effect of over 35% in size. A general note: A reporter such as luciferase makes a cellular process visible.
Assay [3] concerns the target Gonadotropin-releasing hormone receptor (Homo sapiens) (UniProt P30968). Nature of the assay: Human gonadotropin-releasing hormone receptor (GnRHR) small molecule agonists, calcium flux assay in GnRHR-HEK293 cells (AID 1920063). Note: nearly all actives have a fitted effect of over 35% in size. A digest of the protocol:
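Calcium-dye fluorescence, Ex/Em=480/540, recorded every 1 sec over 3 min after compound addition to GnRHR-HEK293 cells. Cells had been seeded 18 hours earlier and dye-loaded for 1 hour at 37 C. Fifteen concentrations, triplicates.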

Assay [4] deals with KiSS-1 receptor (Homo sapiens) (UniProt Q969F8). Nature of the assay: Human kisspeptin (KISS1R) small molecule agonists, calcium flux assay in KISS1R-HEK293 cells (AID 1920064; active = well fitted curve in the direction sought with a large enough effect in the repeat runs; an effect the other way counts as inactive or inconclusive). Summed up:
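Calcium flux read-out: kinetic fluorescence at Ex/Em=480/540, 1 s intervals over 3 min, after pin-tool compound addition to dye-loaded KISS1R-HEK293 cells. Fifteen concentrations, triplicates.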

Assay [5] in a line: G protein-coupled receptor (GPCR) small molecule agonists, calcium flux assay: HEK293 wild type cell line counter screen (AID 1920065). Summed up: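 Agonist mode; 18 h seeding at 37 C, 1 h dye load at 37 C; compounds pinned from DMSO, ATP as positive control; kinetic fluorescence 480/540 nm, 3 min, 1 s reads; 15 concentrations, triplicate.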
In general terms: Calcium assays in cells follow changes in intracellular calcium, usually with a dye or a luminescent sensor.

The nature of assay [6]: p53 small molecule agonists, cell-based qHTS assay with human liver microsomes: qHTS cell viability counter screen (AID 1963579). Note: nearly all actives have a fitted effect of over 45% in size. A digest of the protocol: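 In this multiplexed counter screen, the reporter plates were subsequently treated with CellTiter-Glo so that cell viability, reflected by luminescence, could be recorded for p53RE-bla cells dosed 16 h with compounds under microsomal activation (HLM and NADPH).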

A short description of assay [7]: p53 small molecule agonists, cell-based qHTS assay with rat liver microsomes: qHTS cell viability counter screen (AID 1963580). Note: nearly all actives have a fitted effect of over 45% in size. A digest of the protocol: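 After the beta-lactamase ratio was read, CellTiter-Glo was added to the same wells and luminescence measured at 30 min; cells had been treated 16 h at 37 C with compounds, rat liver microsomes and NADPH (0.5 mg/mL final each).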

The nature of assay [8]: p53 small molecule agonists, cell-based qHTS assay: qHTS cell viability counter screen (AID 1963581). Note: nearly all actives have a fitted effect of over 45% in size. A digest of the protocol: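 Cytotoxicity read-out: ATP-based luminescence (CellTiter-Glo, 30 min RT) measured in the same wells as the p53 reporter assay, HCT-116 p53RE-bla cells, 16 h compound exposure at 37 C.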
Assay [9] can be described thus: p53 small molecule agonists, cell-based qHTS assay (AID 1963582; active = well fitted activation curve with a large enough effect in the signal ratio in the repeat runs, not every such curve was filed as active; the % refers to the signal ratio). Summed up: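 Fluorescence intensity read-out of a beta-lactamase reporter under a p53 response element. Cells were exposed to DMSO-dissolved compounds for 16 h at 37 C, then developed with FRET substrate for 2 h at RT.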
The target of assay [10] is 5-hydroxytryptamine receptor 2A (Homo sapiens) (UniProt P28223). Nature of the assay: 5-hydroxytryptamine receptor 2A (HTR2A) small molecule antagonists, cell-based qHTS assay (AID 1963586). Note: nearly all actives have a fitted effect of over 45% in size. Summed up: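 CHO cells stably expressing human HTR2A were plated for 18 h at 37 C, then loaded with calcium dye for 1 h. Compounds were preincubated 5 min at room temperature before DOI (4 nM solution) was added. Kinetic fluorescence was read for 3 min.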

For assay [11] the target is unchanged. Nature of the assay: 5-hydroxytryptamine receptor 2A (HTR2A) small molecule agonists, cell-based qHTS assay (AID 1963587). Note: nearly all actives have a fitted effect of over 30% in size. Summed up: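 CHO cells stably expressing human HTR2A, plated 18 h, loaded with calcium dye 1 h at 37 C. Agonist mode: compounds added and intracellular calcium fluorescence recorded kinetically for 2 min at 1 sec intervals.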
The target of assay [12] is Muscarinic acetylcholine receptor M1 (Homo sapiens) (UniProt P11229). Nature of the assay: Cholinergic receptor muscarinic 1 (CHRM1) small molecule antagonists, cell-based qHTS assay (AID 1963588). Note: nearly all actives have a fitted effect of over 40% in size. Summed up:
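Compounds were tested at 15 concentrations in three independent runs. Dye-loaded CHRM1-CHO cells were exposed 5 min at room temperature before stimulation by acetylcholine added at 50nM. Intracellular calcium was read kinetically on FDSS for 3 min.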

The target is the same in assay [13]. Nature of the assay: Cholinergic receptor muscarinic 1 (CHRM1) small molecule agonists, cell-based qHTS assay (AID 1963589). Note: nearly all actives have a fitted effect of over 35% in size. Summed up:
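Calcium flux read-out: kinetic fluorescence at 1 sec intervals after pin-tool compound addition to dye-loaded CHRM1-CHO cells (human M1). Agonist mode; 15 concentrations tested in triplicate independent runs.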

The nature of assay [14]: cAMP Responsive Elements (CRE) small molecule agonists, cell-based qHTS assay (AID 1963590). Summed up:
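Beta-lactamase reporter readout: LiveBLAzer B/G FRET substrate, 2 h at room temperature, added after 3 h compound treatment of CRE-bla HEK 293T cells at 37 C/5% CO2.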

The nature of assay [15]: cAMP Responsive Elements (CRE) small molecule antagonists, cell-based qHTS assay (AID 1963591; active = well fitted inhibition curve with a large enough effect in the signal ratio in the repeat runs, not every such curve was filed as active; the % refers to the signal ratio). Summed up:
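HEK293T CRE-bla; 18 h preincubation; compound pin-transfer; NKH477 0.25 uM final, 3 h, 37 C; LiveBLAzer FRET substrate 2 h RT.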

Assay [16] addresses Beta-2 adrenergic receptor (Homo sapiens) (UniProt P07550). Nature of the assay: Adrenergic beta2 receptor (ADRB2) small molecule antagonists, cell-based qHTS assay (AID 1963592). Note: nearly all actives have a fitted effect of over 50% in size. Note: potency is the fitted concentration of half-maximal effect. Summed up:
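Assay format: CHO-ADRB2 cells, 18-20hr seeding at 37C/5% CO2, then compound plus 1nM isoproterenol agonist mix for 0.5hr RT. Homogeneous time-resolved fluorescence cAMP detection after 1hr, expressed as 665/615 nm ratio.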

Assay [17] has the same target. As to the kind of experiment: Adrenergic beta2 receptor (ADRB2) small molecule agonists, cell-based qHTS assay (AID 1963593).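 Note: CHO cells stably overexpressing human ADRB2.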 Summed up: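 CHO cells stably over-expressing ADRB2 were plated overnight at 37C, then dosed with compounds plus a stimulation mix containing 100uM IBMX and 25uM Ro-20-1724 for 0.5hr at room temperature. cAMP was measured by HTRF competition, 1hr.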

Assay [18] deals with D(2) dopamine receptor (Homo sapiens) (UniProt P14416). Nature of the assay: Dopamine D2 receptor (DRD2) small molecule agonists, cell-based qHTS assay (AID 1963594). Note: nearly all actives have a fitted effect of over 35% in size. Summed up: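 HEK293 cells stably expressing human DRD2, pre-treated with PDE inhibitor Ro20-1724 (0.1 mM final) and compound 10 min at room temperature, then stimulated with NKH477 (200nM […]) for 30 min. cAMP read by HTRF (665/620 nm).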

Assay [19] has the same target. As to the kind of experiment: Dopamine D2 receptor (DRD2) small molecule antagonists, cell-based qHTS assay (AID 1963595; active = well fitted inhibition curve with a large enough effect in the signal ratio in the repeat runs, with a control signal flat; the % refers to the signal ratio). A digest of the protocol: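 HTRF cAMP read-out at 665 and 620 nm emission (340 nm excitation). Antagonist mode: compounds were tested against 12 nM quinpirole in DRD2-HEK293 cells, with 200 nM NKH477 raising cAMP and 0.1 mM Ro20-1724 blocking its breakdown.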

A short description of assay [20]: p53 small molecule agonists, cell-based qHTS assay with human liver microsomes (AID 1963577).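 Note: p53 response element beta-lactamase reporter cells with liver microsomes plus NADPH.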 A digest of the protocol: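 16 h, 37 C exposure of p53RE-bla cells to compounds with human liver microsomes and NADPH (0.5 mg/mL final each); detection via LiveBLAzer mixture, 2 h dark at room temperature.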

Where “and” joins values, the source holds several entries; their conditions need not be identical. Identical values can stand only once. Results filed as inconclusive are left out. Some compounds were tested as several samples or in several runs, with calls that do not always agree. Calls of active or inactive are those of the source. Unless noted, calls come from the whole dose curve.

5-hydroxytryptamine receptor 2A (Homo sapiens), sequence (P28223 whole entry, looked up): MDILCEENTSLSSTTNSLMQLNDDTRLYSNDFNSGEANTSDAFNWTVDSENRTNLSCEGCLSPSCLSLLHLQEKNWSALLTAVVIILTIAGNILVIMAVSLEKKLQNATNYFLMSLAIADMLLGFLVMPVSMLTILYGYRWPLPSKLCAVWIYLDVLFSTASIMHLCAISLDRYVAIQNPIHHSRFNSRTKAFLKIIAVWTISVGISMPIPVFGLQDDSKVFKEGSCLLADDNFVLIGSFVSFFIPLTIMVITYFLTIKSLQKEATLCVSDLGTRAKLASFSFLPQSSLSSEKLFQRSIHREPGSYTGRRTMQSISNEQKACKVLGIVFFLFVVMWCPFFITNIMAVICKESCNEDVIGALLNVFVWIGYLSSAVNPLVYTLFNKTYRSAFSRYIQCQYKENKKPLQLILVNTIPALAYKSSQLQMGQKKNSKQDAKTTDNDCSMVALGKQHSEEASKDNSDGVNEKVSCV
D(2) dopamine receptor (Homo sapiens), sequence (P14416 whole entry, looked up): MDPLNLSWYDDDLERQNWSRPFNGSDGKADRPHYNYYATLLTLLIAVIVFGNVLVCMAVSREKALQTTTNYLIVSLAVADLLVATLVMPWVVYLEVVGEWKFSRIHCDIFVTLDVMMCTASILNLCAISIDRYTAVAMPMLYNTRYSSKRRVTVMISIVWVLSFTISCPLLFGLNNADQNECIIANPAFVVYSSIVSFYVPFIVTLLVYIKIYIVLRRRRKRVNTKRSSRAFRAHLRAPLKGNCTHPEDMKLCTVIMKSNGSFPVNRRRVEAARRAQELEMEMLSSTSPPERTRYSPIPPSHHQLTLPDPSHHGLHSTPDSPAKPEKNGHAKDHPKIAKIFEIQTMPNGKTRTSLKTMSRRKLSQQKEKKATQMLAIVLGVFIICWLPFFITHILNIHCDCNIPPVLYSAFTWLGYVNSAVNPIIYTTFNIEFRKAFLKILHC
Beta-2 adrenergic receptor (Homo sapiens), sequence (P07550 whole entry, looked up): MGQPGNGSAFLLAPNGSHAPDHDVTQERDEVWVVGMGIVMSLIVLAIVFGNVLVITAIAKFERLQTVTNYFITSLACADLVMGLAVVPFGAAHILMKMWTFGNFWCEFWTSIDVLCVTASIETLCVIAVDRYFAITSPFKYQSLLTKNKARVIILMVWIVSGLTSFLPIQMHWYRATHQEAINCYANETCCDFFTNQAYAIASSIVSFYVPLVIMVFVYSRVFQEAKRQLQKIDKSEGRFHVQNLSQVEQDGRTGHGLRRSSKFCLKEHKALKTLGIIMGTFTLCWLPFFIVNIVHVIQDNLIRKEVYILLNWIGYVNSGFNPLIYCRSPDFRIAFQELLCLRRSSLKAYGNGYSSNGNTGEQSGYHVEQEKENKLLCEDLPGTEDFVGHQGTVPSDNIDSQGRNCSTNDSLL
Muscarinic acetylcholine receptor M1 (Homo sapiens), sequence (P11229 whole entry, looked up): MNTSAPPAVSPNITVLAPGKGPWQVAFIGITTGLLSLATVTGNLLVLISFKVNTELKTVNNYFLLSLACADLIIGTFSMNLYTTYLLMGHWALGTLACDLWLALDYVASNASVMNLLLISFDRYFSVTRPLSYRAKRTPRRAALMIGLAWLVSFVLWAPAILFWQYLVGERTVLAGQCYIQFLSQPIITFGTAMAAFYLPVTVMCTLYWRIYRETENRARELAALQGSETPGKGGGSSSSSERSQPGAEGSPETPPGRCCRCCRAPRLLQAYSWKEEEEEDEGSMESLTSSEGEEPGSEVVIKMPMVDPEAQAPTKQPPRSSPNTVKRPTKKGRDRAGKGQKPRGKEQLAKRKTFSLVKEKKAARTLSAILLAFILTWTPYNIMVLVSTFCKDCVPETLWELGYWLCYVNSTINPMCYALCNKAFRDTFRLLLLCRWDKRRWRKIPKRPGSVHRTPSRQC
KiSS-1 receptor (Homo sapiens), sequence (Q969F8 whole entry, looked up): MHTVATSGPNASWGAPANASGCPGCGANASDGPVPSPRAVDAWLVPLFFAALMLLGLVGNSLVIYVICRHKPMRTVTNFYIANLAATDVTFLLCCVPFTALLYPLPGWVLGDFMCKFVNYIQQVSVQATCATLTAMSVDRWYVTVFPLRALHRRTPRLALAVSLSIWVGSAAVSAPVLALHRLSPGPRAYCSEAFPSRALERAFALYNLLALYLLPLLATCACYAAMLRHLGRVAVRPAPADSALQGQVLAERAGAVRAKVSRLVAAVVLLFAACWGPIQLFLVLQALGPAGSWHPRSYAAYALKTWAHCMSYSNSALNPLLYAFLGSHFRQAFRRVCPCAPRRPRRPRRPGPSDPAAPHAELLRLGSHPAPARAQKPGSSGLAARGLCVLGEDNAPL
Gonadotropin-releasing hormone receptor (Homo sapiens), sequence (P30968 whole entry, looked up): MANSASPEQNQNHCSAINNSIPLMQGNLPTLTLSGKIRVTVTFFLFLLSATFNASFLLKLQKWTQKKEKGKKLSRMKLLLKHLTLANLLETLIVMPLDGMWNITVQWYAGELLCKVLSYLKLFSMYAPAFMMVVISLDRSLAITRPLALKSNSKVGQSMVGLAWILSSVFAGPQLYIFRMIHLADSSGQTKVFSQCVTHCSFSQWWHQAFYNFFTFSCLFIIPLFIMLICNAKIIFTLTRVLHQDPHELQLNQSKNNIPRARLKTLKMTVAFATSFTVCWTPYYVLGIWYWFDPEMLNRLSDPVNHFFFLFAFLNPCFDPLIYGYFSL

With `CCCCCCCCCCCCCC(=O)O`, the Potency result in [1], in [2], in [3], in [4], in assay [5] and in [6] was “inactive” throughout. Besides, the Potency result in assay [7], in assay [8], in assay [9], in [10], in assay [11] and in [12] was “inactive” in each case. The Potency result in assay [13], in assay [14], in assay [15], in assay [16], in [17] and in assay [18] was “inactive” throughout. The Potency result in [19] was “inactive”.

For the compound `O=[N+]([O-])c1cccc(Cl)c1`, the Potency entry in [1], in assay [2], in assay [3], in [4], in [5] and in [6] was “inactive” each time. For the same compound, the Potency result in assay [7], in [8], in assay [9], in assay [10], in assay [11] and in [12] was “inactive” in each case. Further, the Potency result in assay [13], in assay [14], in assay [15], in assay [16], in [17] and in assay [18] was “inactive” throughout. The Potency entry in [19] was “inactive”.

As for `Nc1cccc(C(F)(F)F)c1`, the Potency result in assay [1], in assay [2], in assay [3], in assay [4], in [5] and in assay [6] was “inactive” each time. Besides, the Potency entry in [7], in assay [8], in [9], in [10], in [11] and in assay [12] was “inactive” in each case. The Potency entry in assay [13], in assay [14], in [15], in assay [18] and in assay [19] was “inactive” in each case. Besides, in assay [16], the Potency entry was “inactive and 54.5 µM (active)”.

For `CN(N=O)C(=O)N[C@@H]1[C@@H](O)[C@H](O)[C@@H](CO)O[C@@H]1O`, the Potency result in assay [1], in [2], in assay [3], in assay [4], in assay [5] and in assay [6] was “inactive” in each case. Further, the Potency entry in assay [7], in assay [8], in assay [9], in assay [14], in assay [15] and in assay [16] was “inactive” throughout. For the same compound, the Potency entry in assay [17], in assay [18] and in [19] was “inactive” in each case.

Turning to `Cc1c(C(N)=O)cc([N+](=O)[O-])cc1[N+](=O)[O-]`, the Potency entry in assay [1], in [2], in [3], in assay [4], in assay [5] and in [6] was “inactive” in each case. For the same compound, the Potency entry in assay [7], in assay [8], in [9], in assay [10], in [11] and in assay [12] was “inactive” throughout. In addition, the Potency result in assay [13], in [14], in [15], in assay [16], in assay [17] and in [18] was “inactive” in each case. Also, in assay [19], the Potency result was “inactive”.

Consider `CCn1c2ccccc2c2cc(N)ccc21`, for which the Potency result in assay [1], in [2], in assay [3], in assay [4], in assay [5] and in [6] was “inactive” each time. The Potency result in [7], in assay [8], in assay [9], in assay [10], in assay [11] and in assay [12] was “inactive” throughout. Besides, the Potency entry in [13], in [14], in [15] and in assay [18] was “inactive” in each case. Also, in assay [16], the Potency is 67.9 µM (active) and inactive.

As for `Cc1cccc(Nc2cc(Cl)nc(SCC(=O)O)n2)c1C`, the Potency result in assay [1], in assay [2], in [3], in assay [4], in [5] and in assay [20] was “inactive” throughout. Also, the Potency result in assay [6], in [7], in assay [16], in assay [17], in assay [18] and in [19] was “inactive” in each case.
